In all, about 350,000 compounds went through this assay and about 6,000 (1.7%) were called active. Another 5% or so got no clear call; they are omitted. The entries come from a sample that favours actives as a whole. Unmarked numbers belong to inactive results. No stated cut-off is given here; in the data, active means CPE inhibition above about 20% (passing the limit was not always enough); inconclusive means no clear call, values can overlap the other calls; tested in BHK-21 cells.

The assay can be described thus: protection of cells from dengue 2 killing – plate reader, single concentration, primary screen (AID 651640).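 Further: 0% = median of neutral control wells and 100% = median of positive control wells.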 Particulars: DENV2-infected cells, cytopathic effect rescue, at 9.99 µM, stronger effect = higher value.
On to `CCCNC(=O)N1CCC2(CC1)CN(Cc1ccccc1)[C@H](CO)c1[nH]c3cc(OC)ccc3c12`, for which the CPE inhibition is 8.24%. Turning to `COc1cccc(S(=O)(=O)N[C@H]2CC[C@@H](CC(=O)NCc3ccc(F)cc3)O[C@@H]2CO)c1`, the CPE inhibition was 2.23%. As for `COc1ccccc1S(=O)(=O)N1CC[C@@H]2[C@H](CO)Nc3ccc(-c4ccccc4F)cc3[C@@H]21`, the CPE inhibition was -1.18%. On to `Cc1ccc(S(=O)(=O)Nc2ccc3c(c2)C(=O)N([C@H](C)CO)C[C@H](C)[C@H](CN(C)Cc2ccc(Cl)c(Cl)c2)O3)cc1`, for which the CPE inhibition is -4.04%. Next, `O=C(c1ccc(F)cc1)N1CC(=O)N2[C@H](CO)[C@H](c3ccc(-c4ccccc4F)cc3)[C@@H]2C1`: 7.8%; `COc1ccc(NC(=O)N(C)C[C@@H]2OCCCC[C@H](C)Oc3ccc(NC(=O)c4ccccc4)cc3C(=O)N([C@H](C)CO)C[C@H]2C)cc1`: -12.7%; `COc1ccc2c3c([nH]c2c1)[C@@H](CO)N(Cc1cc(F)ccc1F)CC31CN(C(=O)C2CCC2)C1`: -7.65%. Turning to `C[C@@H]1CCCCO[C@@H](CN(C)C(=O)Cc2ccccc2)[C@H](C)CN([C@@H](C)CO)C(=O)c2cc(NC(=O)Nc3ccc4c(c3)OCO4)ccc2O1`, the CPE inhibition is -20.6%. Take `O=C1NC[C@@H](c2ccccc2)OC(=O)[C@H](Cc2ccc(F)cc2)CC/C=C/C[C@H]1CC(=O)N(CCO)Cc1ccccc1`: the CPE inhibition was -5.29%. Turning to `O=C(NCc1ccncc1)c1cccc(NS(=O)(=O)c2ccc(F)c(F)c2)c1`, the CPE inhibition was 41.4% (active). Regarding `O=C1O[C@@H](c2ccccc2)[C@@H](c2ccccc2)N2[C@@H](c3ccccc3OCCO)[C@]3(C(=O)Nc4ccccc43)[C@@H](C(=O)N3CCCCCCC3)[C@H]12`, the CPE inhibition was 0.314%. On to `COCC(=O)N1[C@H](C(=O)N2CCN(C)CC2)[C@@H](CO)[C@@H]2Cn3c(ccc(C4=CCCC4)c3=O)[C@@H]21`, for which the CPE inhibition is -7.88%. As for `C[C@H](CO)N1C[C@H](C)[C@H](CN(C)S(=O)(=O)c2ccc(C#N)cc2)Oc2ncc(-c3cccc(F)c3)cc2C1=O`, the CPE inhibition is 2.2%. `CCCNC(=O)[C@@H]1[C@@H](CO)[C@@H]2Cn3c(cccc3=O)[C@H]1N2C(=O)C1CC1`: the CPE inhibition was -2.53%. On to `C[C@H](CO)N1C[C@H](C)[C@H](CN(C)C(=O)Nc2ccc(C(F)(F)F)cc2)OCCCC[C@H](C)Oc2ccc(NC(=O)C3CCCCC3)cc2C1=O`, for which the CPE inhibition is 21.9% (active). As for `CNC(=O)C[C@@H]1CC[C@@H]2[C@@H](COc3ccc(NC(=O)c4ccc(F)cc4)cc3C(=O)N2C)O1`, the CPE inhibition is -2.03%. Turning to `C[C@@H]1CN([C@H](C)CO)C(=O)c2cc(NC(=O)Nc3ccccc3)ccc2O[C@@H](C)CCCCO[C@H]1CN(C)Cc1ccc(C(F)(F)F)cc1`, the CPE inhibition was -1.92%. `COc1ccccc1NC(=O)N[C@H]1CC[C@H](CCn2cc(-c3cccnc3)nn2)O[C@@H]1CO`: the CPE inhibition is 7.27%.

Turning to `CC(C)NC(=O)Nc1ccc2c(c1)C(=O)N(C)[C@H]1CC[C@H](CC(=O)NCC3CCCCC3)O[C@@H]1CO2`, the CPE inhibition was -11%. `COC(=O)c1cc2c(c3c4cc(F)ccc4n(S(=O)(=O)c4ccccc4)c13)C(=O)N(Cc1ccccc1OC)C2`: the CPE inhibition is 15.1%.

For `Cc1ccc(S(=O)(=O)N(C)C[C@@H]2OCCCC[C@H](C)Oc3ccc(NS(=O)(=O)c4cn(C)cn4)cc3C(=O)N([C@H](C)CO)C[C@@H]2C)cc1`, the CPE inhibition is -2.41%. Next, `C[C@H]1CN([C@@H](C)CO)C(=O)c2cccc(NC(=O)c3cnccn3)c2O[C@H]1CN(C)C(=O)Nc1ccccc1`: 28.3% (active); `O=C(C[C@H]1C[C@H]2c3cc(NC(=O)Nc4ccccc4)ccc3O[C@H]2[C@H](CO)O1)NC1CCCC1`: 16.7%; `O=C(NCc1ccccc1)[C@H]1CCCN1C(=O)[C@@H]1CCCN1C(=O)c1ccc(Cl)cc1Cl`: 40.8% (active).

(Values after PubChem BioAssay AID651640 (Broad Institute, 2012).)
